Measured values published in PubChem BioAssay.
Values without a mark were called inactive. Calls of active or inactive are those of the source. Cut-off read from the data, not from the text of the source, unless noted: active = inhibition above about 28%; inactive = the rest.

Columns and labels:
[1] = StAR promoter reporter inhibitors, counter-screen for LRH-1 inverse agonist project, cell-based, luminescence, high throughput (AID 651611); details: StAR promoter luciferase reporter counterscreen, at 3.6 µM, active compounds read high
[2] = target: Nuclear receptor subfamily 5 group A member 2 (Homo sapiens) (UniProt O00482); assay: NR5A2 activity suppression in reporter cells – cell-based, luminescence, confirmation (AID 651613; in the data active = inhibition above about 42%;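 note: HEK293T cells co-transfected with LRH-1 and StAR promoter luciferase reporter; 0% = vehicle wells and 100% = parental cells lacking receptor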); details: cell-based LRH-1 luciferase reporter, inverse agonism; at 3.6 µM; active compounds read high
[3] = target: Steroidogenic factor 1 (Homo sapiens) (UniProt Q13285); assay: inverse agonism at SF1 nuclear receptor – cell-based, luminescence, high throughput, counter-screen for LRH-1 inverse agonist project (AID 651614; in the data active = inhibition above about 44%;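 note: cells cotransfected with StAR promoter reporter and SF1 expression vector; 0% = vehicle on cells with receptor and 100% = vehicle on cells lacking receptor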); details: cell-based SF1 luciferase reporter, at 3.6 µM, active compounds read high
[4] = compounds suppressing VP16-driven luciferase signal – cell-based, luminescence, high throughput, counter-screen for LRH-1 inverse agonist project (AID 651615; in the data active = inhibition above about 33%); details: Gal4-VP16 luciferase reporter cells, at 3.6 µM, active compounds read high

Sequence of Nuclear receptor subfamily 5 group A member 2 (Homo sapiens) (O00482 whole entry, looked up): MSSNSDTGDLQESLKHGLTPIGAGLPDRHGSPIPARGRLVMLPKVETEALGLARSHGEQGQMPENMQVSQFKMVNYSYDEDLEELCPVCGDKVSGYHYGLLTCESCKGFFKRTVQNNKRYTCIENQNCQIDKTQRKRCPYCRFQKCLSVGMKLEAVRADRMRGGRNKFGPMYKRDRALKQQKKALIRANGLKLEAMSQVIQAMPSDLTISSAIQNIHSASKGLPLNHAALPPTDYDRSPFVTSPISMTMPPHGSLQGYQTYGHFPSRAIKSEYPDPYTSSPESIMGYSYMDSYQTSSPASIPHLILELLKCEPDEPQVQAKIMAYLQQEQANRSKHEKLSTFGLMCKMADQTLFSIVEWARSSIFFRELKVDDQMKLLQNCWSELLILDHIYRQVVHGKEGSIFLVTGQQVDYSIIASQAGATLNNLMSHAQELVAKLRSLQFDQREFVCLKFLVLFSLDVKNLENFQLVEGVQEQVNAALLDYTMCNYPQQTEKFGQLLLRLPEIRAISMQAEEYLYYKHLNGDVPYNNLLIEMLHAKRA
Sequence of Steroidogenic factor 1 (Homo sapiens) (Q13285 whole entry, looked up, the tested form may be a part): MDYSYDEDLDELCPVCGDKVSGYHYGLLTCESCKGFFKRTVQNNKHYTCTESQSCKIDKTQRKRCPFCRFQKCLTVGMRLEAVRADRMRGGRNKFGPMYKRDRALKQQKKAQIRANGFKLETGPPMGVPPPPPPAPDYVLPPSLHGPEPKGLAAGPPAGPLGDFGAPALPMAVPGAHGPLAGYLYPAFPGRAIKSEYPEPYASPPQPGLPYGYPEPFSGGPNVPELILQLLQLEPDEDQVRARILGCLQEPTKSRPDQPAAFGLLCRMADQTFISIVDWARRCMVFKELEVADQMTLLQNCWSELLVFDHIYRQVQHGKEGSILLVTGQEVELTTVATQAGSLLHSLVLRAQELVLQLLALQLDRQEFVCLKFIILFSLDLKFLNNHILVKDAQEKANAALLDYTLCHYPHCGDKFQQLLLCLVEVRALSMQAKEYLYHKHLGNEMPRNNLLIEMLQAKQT

Compound | inhibition [1] | inhibition [2] | inhibition [3] | inhibition [4]
COc1ccc(O)c(/C=N/Nc2nc(Nc3ccccc3)nc(-n3nc(C)cc3C)n2)c1 | 21.3% | -28.7% | -41.8% | -35.4%
COc1ccc(N2CCN(C(=O)CSc3nnc(-c4cc5ccccc5cc4O)n3C)CC2)cc1 | 19.8% | 59% (active) | 58.3% (active) | 13.6%
CC(=O)Nc1ccc(NC(=O)CSc2nc3nc(-c4cccs4)cc(C(F)(F)F)c3c(=O)[nH]2)cc1 | 8.21% | 54.2% (active) | 49.2% (active) | -4.54%
NC1=CC(=O)C(=O)c2ccccc21 | 29.2% (active) | 54.9% (active) | 47% (active) | -6.09%
